FGF22 binding: shifts melting point of recombinant human FGF22 | Q9HCT0 | recombinant FGF22 thermal shift, SYPRO orange fluorescence; percent of sucrose octasulfate shift, DMSO zero | activity (Tm shift, normalised), % at 9.99 µM | 1.5% of 340,000 active | AID 651658;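 active means mean Tm shift, scaled 0 neutral to 100 positive control, at about 1.3% or above, every replicate too, limit read from the data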
Target sequence (Q9HCT0 whole entry, looked up): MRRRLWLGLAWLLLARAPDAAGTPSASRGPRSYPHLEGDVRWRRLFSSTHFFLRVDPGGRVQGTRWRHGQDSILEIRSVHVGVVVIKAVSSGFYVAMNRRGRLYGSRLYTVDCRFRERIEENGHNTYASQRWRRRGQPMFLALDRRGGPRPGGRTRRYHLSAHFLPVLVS
PvdQ inh: blocks Pseudomonas aeruginosa PvdQ acylase activity | inhibition, % at 10 µM | 0.063% of 340,000 active | purified PvdQ acylase, fluorescence plate reader; in the data active means inhibition above about 30%, passing the limit was not always enough;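 further: 0% = vehicle neutral wells and 100% = reference inhibitor wells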
PglD inh: inhibitors of Campylobacter jejuni PglD acetyltransferase; purified PglD enzyme, DTNB colorimetric CoA detection; inhibition, % at 12.5 µM; 0.098% of 360,000 active; AID 602405; in the data active means inhibition above about 16%, passing the limit was not always enough
CDK5 inh: CDK5/p35 (human) kinase inhibition. Q00535+Q15078. Recombinant CDK5/p35, ADP-Glo luminescence, 60 min. inhibition, % at 10 µM. 0.01% of 330,000 active. AID 488839;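 active means highest replicate inhibition of at least 50% and at least 75% of replicates reaching 50%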;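 further: plate controls were DMSO neutral control for no effect and GW8510 at 10 µM for full effect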
SIRT5 inh: blocks human SIRT5 desuccinylation of peptide | 1.1% of 330,000 active | Q9NXA8 | Purified SirT5, succinyl-peptide AMC, trypsin-coupled fluorescence | inhibition, % at 15 µM; in the data active means inhibition above about 15%
Target sequence (Q9NXA8 whole entry, looked up): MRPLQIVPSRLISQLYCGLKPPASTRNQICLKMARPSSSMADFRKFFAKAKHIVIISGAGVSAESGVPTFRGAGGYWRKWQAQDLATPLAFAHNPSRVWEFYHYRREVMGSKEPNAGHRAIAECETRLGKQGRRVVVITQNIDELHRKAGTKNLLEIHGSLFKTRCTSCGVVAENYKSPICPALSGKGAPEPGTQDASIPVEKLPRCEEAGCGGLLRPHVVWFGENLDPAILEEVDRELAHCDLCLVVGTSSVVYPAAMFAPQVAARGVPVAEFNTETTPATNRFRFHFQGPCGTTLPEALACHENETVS
dFosB act-1: activators of mouse delta FosB homodimer; P13346; activation, % at 25 µM; AID 493131; 0.99% of 340,000 active; purified delta FosB, TAMRA-CDK5 oligo fluorescence polarization; percent of positive-control signal above neutral wells;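 active means mean activation above about 17%, with every replicate also reaching it, limit read from the data, passing the limit was not always enough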
dFosB act-2: activators of mouse delta FosB homodimer DNA binding. shares compounds with dFosB act-1. purified delta FosB, TAMRA-CDK5 oligo fluorescence polarization; normalised: neutral wells 0, positive control 100. activation, % at 24.9 µM. 2,400 tested, under 10 active. AID 588690;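 active means highest replicate activation at or above 34% and every replicate reaching that threshold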;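 further: higher polarization means more probe DNA bound by delta FosB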
Active calls of the source: *; nt = no result shown. Hits are enriched below; roughly 2.8% of the tested compounds scored in any of these assays.

SMILES	FGF22 binding	PvdQ inh	PglD inh	CDK5 inh	SIRT5 inh	dFosB act-1	dFosB act-2
N#C[C@H]1[C@H](c2ccccc2)[C@@H](CO)N1C(=O)Cc1ccccn1	0	nt	-3	nt	-3	nt	nt
O=C(Cn1nnc(-c2ccccc2NC(=O)c2ccccc2)n1)Nc1ccc2c(c1)OCCO2	nt	4	-2	2	nt	44*	2
COc1ccc(CN(C)C[C@H]2Oc3c(NC(=O)C4CCOCC4)cccc3C(=O)N([C@H](C)CO)C[C@@H]2C)cc1	0	nt	-7	nt	-16	nt	nt
O=C(COC(=O)/C=C/c1cccc(Cl)c1Cl)Nc1ccc2[nH]c(=O)[nH]c2c1	0	-5	1	1	-1	35*	3
O=C(Nc1cccc(NC(=O)c2ccc(Br)o2)n1)c1ccc(Br)o1	nt	-12	0	0	nt	34*	1
C[C@H]1CN([C@@H](C)CO)S(=O)(=O)c2ccc(C#CC(C)(C)O)cc2O[C@@H]1CN(C)Cc1ccncc1	0	nt	-1	nt	0	nt	nt
C/C(=N/NC(=O)c1ccc2c(c1)OCO2)c1ccc(NC(=O)c2ccc(F)cc2)cc1	0	-12	-4	-1	0	43*	2
COCCNC(=O)C[C@@H]1C[C@H]2c3cc(NC(=O)C4CCOCC4)ccc3O[C@H]2[C@H](CO)O1	0	nt	0	nt	1	nt	nt
COc1ccc(-c2nc(Cc3ccc(Cl)cc3)no2)cc1OC	nt	0	-1	0	nt	50*	0
Cc1ccc(S(=O)(=O)N(C)C[C@H]2Oc3c(NC(=O)C4CCCCC4)cccc3C(=O)N([C@@H](C)CO)C[C@H]2C)cc1	-1	nt	6	nt	7	nt	nt
Cc1ccc(NC(=O)/C(C#N)=C/c2ccc(C)s2)c(C)c1	nt	-9	-5	-2	nt	17*	4
S=c1[nH]nc(-c2cc(-c3ccccc3)n[nH]2)n1/N=C/c1ccccc1	0	-11	4	3	-1	11	nt
O=C(COC(=O)CSc1nnc(-c2ccc(Cl)cc2)o1)NCc1ccc2c(c1)OCO2	nt	-6	0	1	nt	24*	3
Cc1ccc(/C=N\NC(=O)c2ccc(Cn3cc(Br)c([N+](=O)[O-])n3)o2)o1	0	-5	nt	-1	1	27*	-8
Cc1c(C)c2ccc(OCC(=O)Nc3nccs3)cc2oc1=O	0	-19	5	-2	-8	31*	1
CC(C)N1CCN(Cc2ccncc2)CC1CCO (configuration not stated)	42	-7	nt	-2	-4	0	nt
Cc1sc2ncnc(N3CCC(C(=O)Nc4nc(-c5ccc(F)cc5)cs4)CC3)c2c1C	0	-11	-7	0	-1	18*	-1
Cc1nc2c(-c3ccccc3)c(C)[nH]n2c(=O)c1Cc1ccccc1	0	-7	nt	0	-1	0	nt
CCNS(=O)(=O)c1ccc(CCC(=O)N2CCOCC2)cc1	0	0	-6	1	-2	1	nt
O=C1N(Cc2ccccc2)Cc2ccccc2[C@@H]2OC(c3ccc(OCCCO)cc3)=N[C@]12Cc1ccccc1	0	nt	nt	nt	-2	nt	nt
COc1ccc(Cl)cc1NC(=O)c1nnn(CC(=O)Nc2cc(C)cc(C)c2)c1N	0	-13	-4	0	1	103*	1
C#CCOCCOCCOCCNc1nc(N2CCN(C(=O)C([C@@H](C)O)n3cc([C@@H](N)CCCCN)nn3)CC2)nc(N2CCN(C(=O)[C@H](CO)n3cc([C@@H](N)C(C)C)nn3)CC2)n1 (some centres not stated)	0	-5	-1	2	-3	31*	1
Oc1ccc(C[C@H]2CNC(=S)N2CC2CCCN2C[C@H](Cc2ccc(O)cc2)N2C[C@H](Cc3ccccc3)N(CC3CCCCCC3)C2=S)cc1 (some centres not stated)	0	10	0	1	nt	72*	3
C[C@@H](NC(=O)Cn1cnc2c(NCc3ccccc3)ncnc21)c1cccc2ccccc12	0	-4	0	1	-3	38*	-2
Cc1cn(-c2cc(NC(=O)c3ccc(C)c(NC(=O)c4cccc(-c5cn[nH]c(=O)c5)c4)c3)cc(C(F)(F)F)c2)cn1	nt	1	-2	-2	nt	41*	1
SMILES	FGF22 binding	PvdQ inh	PglD inh	CDK5 inh	SIRT5 inh	dFosB act-1	dFosB act-2
CC(/C=N/Nc1ncc(C)c(=O)[nH]1)=C\c1ccccc1	nt	-2	nt	1	nt	-6	nt
CCOc1ccc(CCN2C(=S)N([C@@H](Cc3ccc(O)cc3)CN3CCCC3CN3C(=S)NC[C@@H]3Cc3ccc(O)cc3)C[C@@H]2CC(C)C)cc1 (some centres not stated)	0	-13	1	-1	-3	88*	3
O=C(CC(NC(=O)C(F)(F)F)c1ccccc1)Nc1nnc(CCc2ccccc2)s1 (configuration not stated)	0	4	nt	-1	0	19*	4
CC1(C)CC(=O)C2=C(C1)N(c1ccc(F)cc1)C(=O)CC2c1ccccc1 (configuration not stated)	nt	-13	2	0	nt	-8	nt
COCC(=O)Nc1ccc2c(c1)C(=O)N(C)[C@@H]1CC[C@H](CC(=O)NCC(F)(F)F)O[C@H]1CO2	0	nt	1	nt	1	nt	nt
CC(=O)N1CC[C@@H]2[C@@H](CO)N(C)c3ccc(-c4cccc(F)c4)cc3[C@@H]21	-1	nt	1	nt	-27	nt	nt
O=C(NNC(=O)c1ccc(Cl)s1)c1csc(N2CCOCC2)n1	0	-1	nt	1	0	21*	-2
Cc1cc(Nc2ccc(C)c(C)c2)c2ccccc2n1	0	-8	-4	-1	2	-8	nt
Cc1ccc(S(=O)(=O)/C(C#N)=C/c2c(N3CCN(Cc4ccccc4)CC3)nc3ccccn3c2=O)cc1	0	-4	-4	1	-1	13	nt
C[C@H](NC(=O)C[C@@H]1CC[C@H]2[C@@H](COC[C@@H](O)CN2C(=O)Nc2ccccc2)O1)c1ccccc1	0	nt	0	nt	-1	nt	nt
Cc1cc2oc(C(=O)Nc3ccc(S(=O)(=O)Nc4nccs4)cc3)cc(=O)c2cc1Cl	nt	-11	nt	1	nt	37*	1
C[C@H](CO)N1C[C@H](C)[C@@H](CN(C)S(=O)(=O)c2cn(C)cn2)OCCCC[C@H](C)Oc2ccc(NC(=O)Nc3ccccc3)cc2C1=O	0	nt	1	nt	-2	nt	nt
c1ccc(COc2cccc(-c3cc4nc(NCCOc5ccccc5)ccn4n3)c2)cc1	0	nt	2	nt	nt	nt	nt
Cc1ccc(S(=O)(=O)N(C)C[C@@H]2Oc3ccc(NC(=O)Cn4cnnn4)cc3C(=O)N([C@H](C)CO)C[C@H]2C)cc1	0	nt	-4	nt	2	nt	nt
O=C(Nc1ccccc1F)N1CC(=O)N2[C@H](CO)[C@@H](c3ccc(-c4ccccc4)cc3)[C@@H]2C1	nt	nt	nt	nt	0	nt	nt
COc1ccc2nc(NC(=O)Cn3cnc4ccccc4c3=O)sc2c1	0	-15	-3	0	-13	31*	2
CCN(CC(=O)Nc1ccccc1C(F)(F)F)C(=O)CCc1nc2sc3c(c2c(=O)[nH]1)CCCC3	0	4	2	-4	4	2	nt
C[C@@H]1CN([C@@H](C)CO)C(=O)c2cc(C#CCc3ccccc3)cnc2O[C@H]1CN(C)C(=O)C1CCC1	0	nt	-1	nt	-7	nt	nt

Screens from PubChem BioAssay.
